Measured values reported in PubChem BioAssay (Tox21).
Inconclusive results are not listed. Unmarked numbers belong to inactive results. Calls of active or inactive are those of the source. Calls follow the shape of the dose curve; as a rule, active = well fitted curve in the direction sought with a large enough effect in the repeat runs; inconclusive = weak or mixed curves; inactive = no such curve, though single readings can be large; an effect the other way counts as inactive or inconclusive.

System: not listed separately
Assay: qHTS assay to identify small molecule antagonists of the estrogen receptor alpha (ER-alpha) signaling pathway using the BG1 cell line in the presence of 0.1 nM 17-beta-estradiol - cell viability counter screen (AID 1259241); also: nearly all actives have a fitted effect of over 40% in size; also: potency is read from the fitted curve at half-maximal effect
Conditions: VM7Luc4E2 (BG1) viability, CellTiter-Fluor protease, 22 h, 0.1 nM estradiol agonist added; series mostly up to 92.4 µM; activity change, negative = cytotoxicity: at the top concentration
Outline: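 VM7Luc4E2, 4,000 cells/well, phenol red-free medium + 10% charcoal-stripped FBS; 24 hr plating; cpd + 0.1 nM E2 final, 22 hr 37C/5% CO2; CellTiter-Fluor 30 min, fluorescence.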
% is scaled to controls: 0 for no effect and ±100 for the full control effect.

Compound	activity change, negative = cytotoxicity	Potency
CN1Cc2cc(C(=O)N3CCC(C4CCNCC4)CC3)ccc2NC(CC(=O)O)C1=O (stereo unspecified)	2.88% [at 42.5 µM]	
CC(=O)[O][Al][O]C(C)=O	0.231%	
Cc1nn(C)c(Oc2ccccc2)c1/C=N/OCc1ccc(C(=O)OC(C)(C)C)cc1		0.0137 µM (active)
COCCCN1CCC(NC(=O)c2cc(Cl)c(N)c3c2OCC3)CC1	-15% [at 42.5 µM]	
C1CCCNCCC1	0.305%	
CCC(Cl)CCC(Cl)C(Cl)CC(Cl)C(Cl)C(Cl)CCl (stereo unspecified)	-5.35%	
CCCCC(CC)COC(=O)COc1ccc(Cl)cc1Cl (stereo unspecified)	0%	
CCC(C)O (stereo unspecified)	9.79%	
C[C@@H](c1ncncc1F)C(O)(Cn1cncn1)c1ccc(F)cc1F (stereo partly specified)	5.99% [at 42.5 µM]	
CC(C)(C)OCC1CO1 (stereo unspecified)	10.8%	
COS(=O)(=O)C(F)(F)F	-12.8%	
C[Si](C)(CCCN)O[Si](C)(C)CCCN	-12.8%	
O=C1OC(=O)C2C3C=CC(C3)C12 (stereo unspecified)	0.184%	
CC(C)(C)Cl	8.6%	
Cc1ccc(C(C)OC(=O)C2(C)CCC(C(=O)O)C2(C)C)cc1 (stereo unspecified)	1.31% [at 42.5 µM]	
CC(CSC(=O)c1ccccc1)C(=O)N1C[C@@H](Sc2ccccc2)C[C@H]1C(=O)O (stereo partly specified)	3.73% [at 19 µM]	

Compound	activity change, negative = cytotoxicity	Potency
O=C(NCCO[N+](=O)[O-])c1cccnc1	-0.905% [at 42.5 µM]	
CN(C)CCN(Cc1ccsc1)c1ccccn1	1.02% [at 42.5 µM]	
Nc1cc(C(=O)O)c(O)c(S(=O)(=O)O)c1	5.3%	
COC(=O)c1ccc(I)cc1S(=O)(=O)NC(=O)Nc1nc(C)nc(OC)n1	1.28%	
CC(C)Nc1ccc(NC(C)C)c2c1C(=O)c1ccccc1C2=O	-18.4% [at 42.5 µM]	
CC(C)OC(=O)C(C)N(C(=O)c1ccccc1)c1ccc(F)c(Cl)c1 (stereo unspecified)	-11.4%	
CC(C)(CO)[N+](=O)[O-]	-6.06%	
COc1ccc(C(=O)N2CCN(CC(=O)N3CCOCC3)CC2)cc1	-3.28% [at 42.5 µM]	
O=C(O)c1ccccc1Cl	0%	
CCCCCCCC#N	0.576%	
CCCCc1ncc(/C=C(\Cc2cccs2)C(=O)O)n1Cc1ccc(C(=O)O)cc1	0.0066% [at 42.5 µM]	
CC1(c2ccccc2)OC(C(=O)O)=CC1=O (stereo unspecified)	-9.94% [at 42.5 µM]	
NC(N)=NCCC[C@H](N)C(=O)O	2.44% [at 8.39 µM]	
CC/C=C\CCOC(=O)CC	4.79%	
CN1CCN(C(c2ccccc2)c2ccccc2)CC1	3.3% [at 42.5 µM]	

System: not listed separately
Assay: qHTS assay to identify small molecule antagonists of the androgen receptor (AR) signaling pathway using the MDA cell line in the presence of 0.5 nM R1881 - cell viability counter screen (AID 1259242); also: nearly all actives have a fitted effect of over 45% in size
Conditions: MDA-kb2 viability, CellTiter-Fluor protease fluorescence, 16 h; series mostly up to 92.4 µM; viability change, negative = cytotoxic: at the top concentration
Outline: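 Viability of MDA-kb2 cells was multiplexed with the luciferase AR readout; after 16 hr with compounds and R1881 at 0.5 nM final, CellTiter-Fluor fluorescence was recorded.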

Compound	viability change, negative = cytotoxic
CC(=O)NO	0.0943% [at 42.5 µM]
CC(=O)[O][Al][O]C(C)=O	4.75%
O=C1OC(CN2CCOCC2)CN1/N=C/c1ccc([N+](=O)[O-])o1 (stereo unspecified)	-13.1% [at 42.5 µM]
CCCCC(CC)COC(=O)COc1ccc(Cl)cc1Cl (stereo unspecified)	3.95%
CCC(C)O (stereo unspecified)	-0.0306%
CC(C)(C)OCC1CO1 (stereo unspecified)	3.21%
O=C1OC(=O)C2C3C=CC(C3)C12 (stereo unspecified)	1.25%
Cc1ccc(C(C)OC(=O)C2(C)CCC(C(=O)O)C2(C)C)cc1 (stereo unspecified)	-1.7% [at 42.5 µM]
O=C(NCCO[N+](=O)[O-])c1cccnc1	2.16% [at 42.5 µM]
Nc1cc(C(=O)O)c(O)c(S(=O)(=O)O)c1	-1.2%
O=S(c1cc(Cl)cc(Cl)c1O)c1cc(Cl)cc(Cl)c1O	-5.86% [at 42.5 µM]
COC(=O)c1ccc(I)cc1S(=O)(=O)NC(=O)Nc1nc(C)nc(OC)n1	4.06%
C[C@H]1C[C@H]2[C@@H]3CCC4=CC(=O)C=C[C@]4(C)[C@@]3(Cl)[C@@H](O)C[C@]2(C)[C@@]1(O)C(=O)CO	-5.02% [at 42.5 µM]
CC(C)Nc1ccc(NC(C)C)c2c1C(=O)c1ccccc1C2=O	-18.1% [at 42.5 µM]
CC(C)OC(=O)C(C)N(C(=O)c1ccccc1)c1ccc(F)c(Cl)c1 (stereo unspecified)	-11.3%
CC(C)(CO)[N+](=O)[O-]	5.18%
O=C(O)c1ccccc1Cl	3.08%
CCCCCCCC#N	1.39%
CC1(c2ccccc2)OC(C(=O)O)=CC1=O (stereo unspecified)	0.961% [at 42.5 µM]
CC/C=C\CCOC(=O)CC	2.05%

Biological target: Androgen receptor (Homo sapiens) (UniProt P10275)
Assay: qHTS assay to identify small molecule antagonists of the androgen receptor (AR) signaling pathway using the MDA cell line in the presence of 0.5 nM R1881 (AID 1259243); also: nearly all actives have a fitted effect of over 50% in size; also: potency is read from the fitted curve at half-maximal effect
Conditions: MDA-kb2 MMTV-luciferase, R1881 0.5 nM, 16 h; series mostly up to 42.5 µM; activity, negative = inhibition: at the top concentration
Outline: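 Reporter cells cultured without CO2 receive test chemicals, then 0.5 nM R1881 final; after 16 hr at 37C, ONE-Glo is added and light output recorded.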

Sequence of Androgen receptor (Homo sapiens) (P10275 whole entry, looked up): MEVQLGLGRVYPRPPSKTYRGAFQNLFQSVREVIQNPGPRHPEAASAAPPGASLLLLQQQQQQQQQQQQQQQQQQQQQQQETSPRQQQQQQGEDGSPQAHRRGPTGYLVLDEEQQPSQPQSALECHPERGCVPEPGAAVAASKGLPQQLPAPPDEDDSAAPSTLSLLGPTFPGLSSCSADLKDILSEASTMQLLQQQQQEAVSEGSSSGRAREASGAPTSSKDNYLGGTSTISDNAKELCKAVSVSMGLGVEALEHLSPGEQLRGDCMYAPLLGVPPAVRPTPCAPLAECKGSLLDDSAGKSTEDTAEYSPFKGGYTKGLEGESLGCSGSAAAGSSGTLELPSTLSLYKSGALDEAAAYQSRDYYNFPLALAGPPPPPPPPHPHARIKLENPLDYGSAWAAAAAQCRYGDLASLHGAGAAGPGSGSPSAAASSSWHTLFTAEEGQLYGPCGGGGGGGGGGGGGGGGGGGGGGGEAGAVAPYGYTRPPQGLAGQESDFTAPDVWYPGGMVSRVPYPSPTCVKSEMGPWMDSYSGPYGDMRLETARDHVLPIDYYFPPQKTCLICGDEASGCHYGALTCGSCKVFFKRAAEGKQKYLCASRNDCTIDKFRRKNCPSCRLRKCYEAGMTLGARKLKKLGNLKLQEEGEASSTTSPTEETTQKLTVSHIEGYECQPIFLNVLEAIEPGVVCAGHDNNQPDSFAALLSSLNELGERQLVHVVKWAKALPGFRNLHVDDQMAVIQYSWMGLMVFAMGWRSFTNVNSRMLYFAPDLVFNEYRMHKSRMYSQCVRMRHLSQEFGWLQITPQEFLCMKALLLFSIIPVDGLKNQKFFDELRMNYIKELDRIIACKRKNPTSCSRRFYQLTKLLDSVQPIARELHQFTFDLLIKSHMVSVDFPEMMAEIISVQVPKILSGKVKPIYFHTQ

Compound	activity, negative = inhibition [%]	Potency
CC(=O)NO	43.3	
Cc1nn(C)c(Oc2ccccc2)c1/C=N/OCc1ccc(C(=O)OC(C)(C)C)cc1		0.0273 µM (active)
O=C1OC(CN2CCOCC2)CN1/N=C/c1ccc([N+](=O)[O-])o1 (stereo unspecified)		26.6 µM (active)
C[C@@H](c1ncncc1F)C(O)(Cn1cncn1)c1ccc(F)cc1F (stereo partly specified)	1.17	
CN(C)CCN(Cc1ccsc1)c1ccccn1	6.17	
O=S(c1cc(Cl)cc(Cl)c1O)c1cc(Cl)cc(Cl)c1O	15.6	
CN1CCN(C(c2ccccc2)c2ccccc2)CC1	-4.28	

Biological target: Estrogen receptor (Homo sapiens) (UniProt P03372)
Assay: qHTS assay to identify small molecule antagonists of the estrogen receptor alpha (ER-alpha) signaling pathway using the BG1 cell line in the presence of 0.1 nM 17-beta-estradiol (AID 1259244); also: nearly all actives have a fitted effect of over 50% in size; also: potency is read from the fitted curve at half-maximal effect
Conditions: VM7Luc4E2 (BG1) ERE-luciferase, antagonist mode, 0.1 nM E2, 22 h; series mostly up to 42.5 µM; activity change, negative = inhibition: at the top concentration
Outline: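 Estradiol at 0.1 nM (final) stimulates the endogenous ER-alpha of VM7Luc4E2 cells carrying an ERE-driven luciferase; compounds are co-incubated 22 h at 37C and luciferase output quantified by luminescence.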

Sequence of Estrogen receptor (Homo sapiens) (P03372 whole entry, looked up): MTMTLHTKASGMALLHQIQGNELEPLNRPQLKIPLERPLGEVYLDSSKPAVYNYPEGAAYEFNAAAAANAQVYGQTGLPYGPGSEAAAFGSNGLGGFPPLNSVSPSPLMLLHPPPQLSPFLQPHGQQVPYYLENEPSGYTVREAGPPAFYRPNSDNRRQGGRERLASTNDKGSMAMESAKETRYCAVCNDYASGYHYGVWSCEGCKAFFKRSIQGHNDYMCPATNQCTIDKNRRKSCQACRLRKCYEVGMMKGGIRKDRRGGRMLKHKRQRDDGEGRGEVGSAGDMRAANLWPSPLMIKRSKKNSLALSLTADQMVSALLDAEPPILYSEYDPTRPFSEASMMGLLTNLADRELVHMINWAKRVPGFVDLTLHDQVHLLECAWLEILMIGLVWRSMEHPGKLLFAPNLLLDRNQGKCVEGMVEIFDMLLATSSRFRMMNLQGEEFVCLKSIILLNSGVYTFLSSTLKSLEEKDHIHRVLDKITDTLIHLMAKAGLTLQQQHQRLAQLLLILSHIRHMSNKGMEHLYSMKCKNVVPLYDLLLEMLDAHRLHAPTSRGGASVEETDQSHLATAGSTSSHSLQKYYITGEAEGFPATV

Compound	activity change, negative = inhibition	Potency
CN1Cc2cc(C(=O)N3CCC(C4CCNCC4)CC3)ccc2NC(CC(=O)O)C1=O (stereo unspecified)	7.99%	
Cc1nn(C)c(Oc2ccccc2)c1/C=N/OCc1ccc(C(=O)OC(C)(C)C)cc1		0.0122 µM (active)
O=C1OC(CN2CCOCC2)CN1/N=C/c1ccc([N+](=O)[O-])o1 (stereo unspecified)	-11.8%	
C[C@@H](c1ncncc1F)C(O)(Cn1cncn1)c1ccc(F)cc1F (stereo partly specified)	-1.06%	
C[Si](C)(CCCN)O[Si](C)(C)CCCN	-3.68% [at 92.4 µM]	
CC(C)(C)Cl	20.3% [at 92.4 µM]	
CC(CSC(=O)c1ccccc1)C(=O)N1C[C@@H](Sc2ccccc2)C[C@H]1C(=O)O (stereo partly specified)	15% [at 19 µM]	
CN(C)CCN(Cc1ccsc1)c1ccccn1	8.31%	
O=S(c1cc(Cl)cc(Cl)c1O)c1cc(Cl)cc(Cl)c1O	-4.42%	
C[C@H]1C[C@H]2[C@@H]3CCC4=CC(=O)C=C[C@]4(C)[C@@]3(Cl)[C@@H](O)C[C@]2(C)[C@@]1(O)C(=O)CO	11.2%	
COc1ccc(C(=O)N2CCN(CC(=O)N3CCOCC3)CC2)cc1	1.35%	
NC(N)=NCCC[C@H](N)C(=O)O	4.47% [at 8.39 µM]	
CN1CCN(C(c2ccccc2)c2ccccc2)CC1	-0.54%	
